Bioassay records (PubChem)
E-sel TNF inh = TNF alpha driven E-selectin expression inhibition; HUVEC TNFa-induced E-selectin immunofluorescence, high content; inhibition, % at 2 µM; actives 0.71% (n = 120,000);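 active = inhibition above the batch mean plus 3 SD, and confirmed as a hit on visual image review, cut at about 43% in these data; inconclusive = passes the inhibition cutoff but fails visual image review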
CYP2C9 inh = inhibitors of human CYP2C9; CYP2C9 Supersomes, luciferin-H conversion, luminescence; inhibition, % at 5 µM; actives 20% (n = 96,000);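 active = blocking of liver enzyme CYP2C9 beyond about 50% at 5 µM, limit read from the data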
CYP2C19 inh = inhibitors of human CYP2C19; P33261; inhibition, % at 5 µM; CYP2C19 Supersomes, luciferin-H EGE luminescence, 30 min; actives 21% (n = 96,000);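 active = CYP2C19 inhibition above a set limit at 5 µM in the primary screen, cut at about 50% in these data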
Target sequence (P33261 whole entry, looked up): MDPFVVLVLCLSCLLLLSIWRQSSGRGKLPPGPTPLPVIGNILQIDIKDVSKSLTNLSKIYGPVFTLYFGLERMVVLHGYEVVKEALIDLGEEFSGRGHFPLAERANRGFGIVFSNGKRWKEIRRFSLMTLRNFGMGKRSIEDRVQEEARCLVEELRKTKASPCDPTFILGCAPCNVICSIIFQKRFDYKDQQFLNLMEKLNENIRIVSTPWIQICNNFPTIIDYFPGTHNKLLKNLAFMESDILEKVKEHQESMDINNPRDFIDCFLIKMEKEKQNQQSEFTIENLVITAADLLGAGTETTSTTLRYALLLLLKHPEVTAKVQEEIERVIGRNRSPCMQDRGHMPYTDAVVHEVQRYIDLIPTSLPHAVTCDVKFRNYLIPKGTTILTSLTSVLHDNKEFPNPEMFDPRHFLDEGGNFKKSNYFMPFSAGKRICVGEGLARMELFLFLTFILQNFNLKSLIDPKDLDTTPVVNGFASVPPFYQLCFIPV
CYP2C9 act = increases human cytochrome P450 2C9 activity; P11712; recombinant CYP2C9, luciferin-H conversion, luminescence; hits give high values; factor 1 = untreated enzyme, 0 = blocked; activation factor at 5 µM; actives 1.4% (n = 96,000); AID 1024;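 active = activation factor of 2 or more for CYP2C9 at a 5 µM dose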
CYP2C19 act = cytochrome P450 2C19 (human) activation. 96,000 tested, under 10 active. P33261. AID 1025. recombinant CYP2C19, luciferin-H EGE luminescence; hits give high values; 0 = fully inhibited enzyme, 1 = untreated enzyme. activation factor at 5 µM;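 active = activation factor of at least 2 at 5 µM in the primary screen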
cytoskel mod = modifiers of cytoskeleton assembly | HUVEC TNFa F-actin phalloidin imaging, high content | actives 0.18% (n = 91,000) | inhibition, % at 2 µM | AID 836;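 active = inhibition above the batch mean plus 3 SD and confirmed as a hit by visual image inspection, cut at about 30% in these data, passing the limit was not always enough; inconclusive = above the inhibition threshold but rejected on visual inspection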
Each line names hits and unclear results; the compound was inactive in the other large screens. Compounds with a hit are over-represented: about 22% of the library has one in this group of screens.

CN1CCN(C(=S)NCCc2ccccc2)CC1	CYP2C19 inh 64
Cc1[nH]n(-c2cccc(Cl)c2)c(=O)c1-c1ccccc1	none
Cc1ccc2nc(N3CCN(S(=O)(=O)c4ccc5c(c4)OCCO5)CC3)c(C#N)cc2c1	CYP2C9 inh 50.0, CYP2C19 inh 70.2
O=C(CSc1nnnn1-c1cccc2c1CCCC2)N1CCOCC1	CYP2C9 act 2.2 (no result: E-sel TNF inh)
CC1CCCN(c2nc3ccccc3nc2C(C#N)S(=O)(=O)c2cccs2)C1 (stereo not drawn)	CYP2C9 inh 75
N#Cc1c(N)n(C2CCCCC2)c2nc3ccccc3nc12	none
Cc1ccc(CS(=O)(=O)CCC(=O)NCc2ccccn2)cc1	none
COc1ccc(-c2nnc(SCC(=O)NCc3cccs3)n2CC(C)C)cc1	CYP2C9 inh 65.2, CYP2C19 inh 50.9
COc1cc(OC)c(NC(=O)CCc2nc(-c3ccc(C)cc3)no2)cc1Cl	CYP2C9 inh 78
CC(C)CNC(=O)COC(=O)c1cc(S(=O)(=O)N2CCCCC2)ccc1N1CCOCC1	CYP2C9 inh 69
CCOC(=O)C1=C(C)NC2=C(C(=O)CC(C)(C)C2)C1c1coc2ccccc2c1=O (stereo not drawn)	none (no result: CYP2C9 inh, CYP2C19 inh, CYP2C9 act, CYP2C19 act)
CCOC(=O)C1CCCN(CCC(=O)Nc2ccc(F)c(F)c2)C1 (stereo not drawn)	none (no result: E-sel TNF inh)
O=C(CCCN1C(=O)c2ccccc2C1=O)NC1CCCCCC1	none
Cc1ccc2nc(SCC(=O)c3cc(C)n(C)c3C)[nH]c2c1	CYP2C9 inh 57.2
O=C(CSc1ncn[nH]1)Nc1ccccc1-c1ccccc1	none
COCCn1c(SCC(=O)Nc2cc(C)on2)nnc1-c1c[nH]c2ccccc12	CYP2C9 inh 75, CYP2C19 inh 55 (no result: E-sel TNF inh, cytoskel mod)
Cc1nn(-c2ccccc2)c(Cl)c1C1C(C#N)=C(N)OC2=C1C(=O)CCC2 (stereo not drawn)	CYP2C9 inh 76, CYP2C19 inh 91 (no result: E-sel TNF inh, cytoskel mod)
CC(C)(C)CC(=O)N1CCC(c2nc3c(nnn3Cc3c(F)cccc3Cl)c(=O)[nH]2)CC1	CYP2C9 inh 82.2, CYP2C19 inh 52.4
O=C(NC1CCCC1)C(=O)N(c1ccccc1F)C(C(=O)NCC1CCCO1)c1cccs1 (stereo not drawn)	none (no result: CYP2C9 inh, CYP2C19 inh, CYP2C9 act, CYP2C19 act, cytoskel mod)
COc1ccc(NC(=O)CN2C(=O)C(C)Oc3ccccc32)c(OC)c1 (stereo not drawn)	CYP2C19 inh 79
O=C(CSc1nccn1-c1ccc(F)cc1)Nc1ccc2c(c1)OCO2	CYP2C19 inh 52
Clc1cccc(Nc2c3c(nc4ncnn24)CCC3)c1	CYP2C19 inh 60
O=C(COc1ccc([N+](=O)[O-])cc1)Nc1ccc(CN2CCOCC2)cc1	none (no result: CYP2C9 inh, CYP2C19 inh, CYP2C9 act, CYP2C19 act, cytoskel mod)
COc1cc(CNC2CCCC2)cc(Cl)c1OCc1ccccc1F	CYP2C19 inh 95.7
Cc1ccccc1NS(=O)(=O)c1cc(S(C)(=O)=O)ccc1C	none (no result: CYP2C9 inh, CYP2C19 inh, CYP2C9 act, CYP2C19 act, cytoskel mod)
Cc1ccnc(NC(=O)CS(=O)(=O)Cc2ccccc2)c1	none
CCOC(=O)N1CCC(N2CC34C=CC(O3)C(C(=O)O)C4C2=O)CC1 (stereo not drawn)	none (no result: E-sel TNF inh)
Clc1cccc(CN2CCCCCCC2)c1Cl	none (no result: CYP2C9 inh, CYP2C19 inh, CYP2C9 act, CYP2C19 act, cytoskel mod)
CC(=O)Nc1ccc(-c2cc(NC(C)=O)n(-c3ccccc3)n2)cc1	none
Cc1ccc(OCCCn2c(CO)nc3ccccc32)cc1	CYP2C9 inh 53, CYP2C19 inh 95
CC(C)[C@H](N)c1nnc(SCc2ccc(Cl)cc2)o1	CYP2C19 inh 96.0
Cc1nc(CN2CCCC2=NC#N)n(-c2ccccc2)n1	none (no result: E-sel TNF inh)
COC(=O)c1ccccc1NC(=O)CN(c1cc(OC)ccc1OC)S(C)(=O)=O	CYP2C9 inh 98, CYP2C19 inh 91
CCN(CC)CCNC(=O)CSc1c2c(nc3cc(Cl)ccc13)CCCC2	none (no result: CYP2C9 inh, CYP2C19 inh, CYP2C9 act, CYP2C19 act, cytoskel mod)
Cn1c(=O)c2c(nc(SCC(=O)N3CCCc4ccccc43)n2C)n(C)c1=O	none (no result: CYP2C9 inh, CYP2C19 inh, CYP2C9 act, CYP2C19 act)
Cn1nnnc1SCc1ccc(Cl)cc1	none (no result: CYP2C9 inh, CYP2C19 inh, CYP2C9 act, CYP2C19 act, cytoskel mod)
O=C(O)/C=C/c1cn(Cc2ccccc2)nc1-c1ccccc1	none
CCc1cc(C(=O)COc2ccccc2F)c(O)cc1O	CYP2C9 inh 60, CYP2C19 inh 96 (no result: E-sel TNF inh)
Cc1ccc(NCc2nnc(SCC(=O)Nc3ncc(C)s3)n2CC2CCCO2)c(C)c1 (stereo not drawn)	none (no result: cytoskel mod)
O=C(O)CCNS(=O)(=O)c1ccccc1	none
N=c1c2c(-c3ccccc3)c(-c3ccccc3)n(Cc3ccccc3)c2ncn1CCCn1ccnc1	CYP2C9 inh 58, CYP2C19 inh 82
CC(=O)Cc1nsc(NC(=O)c2cccs2)n1	none
O=C1CC(c2ccc3c(c2)OCO3)Sc2nc3ccccc3n21 (stereo not drawn)	CYP2C9 inh 64, CYP2C19 inh 60
CCCCn1c(SCC(=O)Nc2cc(C)on2)nnc1-c1ccco1	none
COc1ccc(S(=O)(=O)N2CCN(C(=O)CCC3CCCC3)CC2)cc1	CYP2C19 inh 54.8
O=C(COC(=O)CC12CC3CC(CC(Br)(C3)C1)C2)NC(=O)NCc1ccco1	CYP2C9 inh 64
COc1cccc(C2=NOC(C(=O)NC3CCCCC3)C2)c1 (stereo not drawn)	CYP2C9 act 2.9 (no result: E-sel TNF inh)
Cc1cc2c(s1)CCCCC(=O)N2	none
CCOC(=O)c1c(CC(C)C)csc1NC(=O)CCl	CYP2C9 inh 61.7
CC1CCCCN1c1nc(-c2ccncc2)nc2ccccc12 (stereo not drawn)	CYP2C9 inh 78, CYP2C19 inh 91
O=C(NCc1ccco1)C12CC3CC(C1)CC(C(=O)NCc1ccco1)(C3)C2	none
Cc1ccc(Cl)cc1N1CCN(C(=O)CN2C(=O)c3cccc4cccc2c34)CC1	CYP2C9 act 2
CC1=C(C)CC(C(=O)Nc2cccc(Cl)c2)C(C(=O)O)C1 (stereo not drawn)	CYP2C9 inh 50
COc1ccccc1N1CCN(C2CCN(C(=O)c3cc(OC)c(OC)c(OC)c3)CC2)CC1	none (no result: cytoskel mod)
COc1cc(S(=O)(=O)NC2CCCCC2)ccc1Cl	none (no result: CYP2C9 inh, CYP2C19 inh, CYP2C9 act, CYP2C19 act)
O=C(COC(=O)CCSc1ccc(Cl)cc1)NCc1ccccc1Cl	none (no result: CYP2C9 inh, CYP2C19 inh, CYP2C9 act, CYP2C19 act, cytoskel mod)
Cc1ccc(S(=O)(=O)c2c(N)n(/N=C/c3ccco3)c3nc4ccccc4nc23)cc1	CYP2C9 inh 83.7, CYP2C19 inh 68.4 (no result: E-sel TNF inh)
COc1ccc(-c2nn(-c3ccccc3)cc2/C=N/n2cnnc2)cc1OC	CYP2C19 inh 80
CCC(=O)Nc1ccccc1C(=O)OCC(=O)c1cccc2ccccc12	CYP2C9 inh 73.0
O=C1c2oc3ccc(F)cc3c(=O)c2C(c2ccccc2)N1CC1CCCO1 (stereo not drawn)	CYP2C9 inh 62 (no result: E-sel TNF inh)
CS(=O)(=O)N(CCc1ccccc1)CC(=O)N1CCN(Cc2ccc3c(c2)OCO3)CC1	none
CCOC(=O)C1CCCN(C(=O)Nc2cccc(Cl)c2)C1 (stereo not drawn)	CYP2C19 inh 60
c1cncc(-c2nc(N3CCOCC3)c3ccccc3n2)c1	CYP2C9 inh 66
COc1ccc(NC(=O)CSc2nc3c(c(=O)n2-c2ccc(C)cc2)SCC3)c(OC)c1	none (no result: CYP2C9 inh, CYP2C19 inh, CYP2C9 act, CYP2C19 act, cytoskel mod)
Cc1ccc(S(=O)(=O)NC(CC(=O)N2CCOCC2)c2ccco2)cc1 (stereo not drawn)	none
CCCCCCOC(=O)C(C#N)c1nc2ccccc2nc1N1CCOCC1 (stereo not drawn)	none
O=C(NCc1cccnc1)c1cccc(S(=O)(=O)N2CCCCC2)c1	CYP2C19 inh 64.9 (no result: cytoskel mod)
